Here are results for 38 compounds from PubChem BioAssay (NCI).

The panel holds about 83,000 compounds, 20% with a hit somewhere; the sample as a whole holds those more often.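 48-hour exposure, single concentration, 96-well plates; percent growth endpoint where 0 means no net growth. Active: below 10.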 Activity calls are given as the source filed them.

One assay deals with SW-620 colon. Put plainly: NCI-60 one-dose screen, 48 h (100 = growth as untreated, 0 = no growth, -100 = all killed). To be noted: 10 µM unless noted.
As for `CN(C)C(CNc1oc(-c2cccc3ccccc23)nc1C#N)c1ccco1` (centres undefined), the growth is 103% (inactive).

As to `COc1cc(C(C)c2ccc3c(ccn3C)c2)cc(OC)c1OC` (centres undefined), the growth was 28% (inactive).

`COC(=O)/C=C1\SC(=Nc2cccc(Cl)c2)N(CCc2c[nH]c3ccccc23)C1=O`: the growth is 40.5% (inactive).

For the compound `Nn1c(SCC(=O)Nc2ccc(Cl)cc2)nnc1-c1cc(F)c(Cl)cc1Cl`, the growth is 92% (inactive).

For the compound `Cc1nc2sc(C(=O)Nc3ccccc3)c(N)c2cc1C(C)O` (centres undefined), the growth is 26.4% (inactive).

Regarding `CC1(C)[C@@H](O)CC[C@]2(C)[C@H]3CC[C@@H]4[C@H]5[C@H](c6cn(-c7ccccc7)nn6)CC[C@]5(CO)CC[C@@]4(C)[C@]3(C)CC[C@@H]12`, the growth is 94.3% (inactive).

For the compound `Cc1ccccc1NC(=O)c1sc2nc(C)c(C(C)O)cc2c1N` (centres undefined), the growth was 36.8% (inactive).

Turning to `c1ccc(-c2n(Cc3ccc4ccccc4n3)cc[n+]2Cc2ccc3ccccc3c2)cc1`, the growth is 8.55% (active).

Regarding `CCOCc1cc(C(C)(C)C)ccc1O`, the growth was 93.4% (inactive).

As to `CN1C(=O)c2cc(Cl)nc3c(NC(=O)c4cccc(Cl)c4)c(Cl)c(NC(=O)c4cccc(Cl)c4)c1c23`, the growth was -58.3% (active).

Consider `COc1cccc(NC(=O)Nc2ccc(Oc3ncnc4[nH]c(C)c(C)c34)cc2)c1`, for which the growth was 81.7% (inactive).

For `COc1ccc2nc(-c3ccc(Cl)cc3)cc(C(=O)N3N=C(c4ccc(N)cc4)CC3c3ccccc3)c2c1` (centres undefined), the growth was 36% (inactive).

Take `Cc1cc(C)c(NC(=O)c2sc3nc4c(cc3c2N)CCCCCC4)c(C)c1`: the growth is 36.2% (inactive).

For `COCCOCCOCc1n(Cc2ccc3ccccc3c2)c2ccccc2[n+]1Cc1ccc2ccccc2c1`, the growth was 18.9% (inactive).

As for `Nc1ccc(C(=O)Nc2cccc(C(=O)Nc3ccc4c(O)c(N=Nc5ccc(N=Nc6ccc(S(=O)(=O)O)cc6)cc5)c(S(=O)(=O)O)cc4c3)c2)cc1`, the growth was 105% (inactive).

For the compound `COC(=O)c1oc2c(C(=O)/C=C/c3ccc(OC)cc3)c(OCCCN3CCCCC3)ccc2c1C`, the growth is -17.9% (active).

Regarding `c1ccc(-c2n(Cc3ccc4ccccc4n3)cc[n+]2Cc2ccc3ccccc3n2)cc1`, the growth is 37.5% (inactive).

As to `Nc1ccccc1NS(=O)(=O)c1ccc(Cl)cc1`, the growth is 99.3% (inactive).

On to `O=C(CCc1nnc2sc(OCc3ccccc3)nn12)c1nc2ccc([N+](=O)[O-])cc2[nH]1`, for which the growth was 107% (inactive).

For `CCCCc1ccc(N=Nc2ccc(OCC[N+](C)(C)C)cc2)cc1`, the growth is 49.6% (inactive).

Regarding `COc1cc(NC(=O)Nc2cnc(Nc3ccc(N4CCOCC4)cc3)nc2Oc2ccc(F)cc2)cc(OC)c1`, the growth was 82.7% (inactive).

As for `COc1ccc(-c2cc(-c3nnc(SCC(=O)Nc4ccc(/C(C)=N\O)cc4)n3-c3ccccc3)c3cc(OC)ccc3n2)cc1`, the growth is 82.1% (inactive).

Regarding `CCSc1nc(Cl)c(C#N)c(-c2ccc(F)cc2)n1`, the growth was 93.3% (inactive).

As to `O=c1c2ccccc2n(CC(O)CN2CCCC2)c2c(Br)cccc12` (centres undefined), the growth was 94.9% (inactive).

As to `C#CCN(CCCOc1ccc(Cl)cc1Cl)CCCSC(=O)CCCCCN1/C(=C\C=C2/CCCC(/C=C/C3=[N+](CCCCCC(=O)[O-])c4ccccc4C3(C)C)=C2Cl)C(C)(C)c2ccccc21`, the growth is 3.31% (active).

Regarding `COc1ccc2nc(-c3ccc(OC)c(OC)c3)cc(-c3nnc(SCC(=O)Nc4ccc(/C(C)=N\O)cc4)n3-c3ccccc3)c2c1`, the growth was 89.6% (inactive).

For the compound `COc1ccc(C(=S)c2cc(OC)c(OC)c(OC)c2)cc1OC(=O)CCl`, the growth was 29.5% (inactive).

With `CCCCc1n(Cc2ccc3ccccc3n2)cc[n+]1Cc1ccc2ccccc2c1`, the growth was 11.2% (inactive).

Consider `CN(CCC#N)C(=O)Nc1ccccc1`, for which the growth is 103% (inactive).

Take `CCn1cc(C(=O)O)c(=O)c2cc(F)c(N3CCN(CC(=O)Nc4ccc(/C(C)=N/OC)cc4)CC3)cc21`: the growth is 110% (inactive).

With `COc1ccc2c(c1)C1(C(=O)N2)C(C#N)=C(c2ccccc2)Nc2c1c(-c1ccccc1)nn2-c1ccccc1` (centres undefined), the growth is 8.54% (active).

For the compound `O=C(CCc1nnco1)c1nc2ccc([N+](=O)[O-])cc2[nH]1`, the growth was 106% (inactive).

For `Nc1c(C(=O)Nc2cccc3ccccc23)sc2nc3c(cc12)CCCCC3`, the growth was 24.3% (inactive).

Take `C[C@]12CC[C@@H]3c4ccc(O)cc4CC[C@H]3[C@@H]1C[C@H](O)C2`: the growth was 33.9% (inactive).

Turning to `C(=C\c1cn(-c2ccccc2)nc1-c1ccccc1)/c1nnc(-c2c[nH]c3ccccc23)o1`, the growth is 45.8% (inactive).

As to `COc1ccc(-c2nnc(N3CCN(C(=O)CN4CCN(c5ccccc5)CC4)CC3)nc2-c2ccc(OC)cc2)cc1`, the growth is 35.7% (inactive).

Take `O=C(/C(=C/c1ccc([N+](=O)[O-])cc1)SCc1ccc(Cl)cc1)c1ccc(F)cc1`: the growth is -9.4% (active).

As to `CCOCCc1c(O)nc(SC)[nH]c1=O`, the growth is 90.9% (inactive).

The next assay has as its system HCT-116 colon. The description is as above. To be noted: 10 µM unless noted.
On to `CN(C)C(CNc1oc(-c2cccc3ccccc23)nc1C#N)c1ccco1` (centres undefined), for which the growth was 89.3% (inactive).

Consider `COc1cc(C(C)c2ccc3c(ccn3C)c2)cc(OC)c1OC` (centres undefined), for which the growth was 5.43% (active).

Take `COC(=O)/C=C1\SC(=Nc2cccc(Cl)c2)N(CCc2c[nH]c3ccccc23)C1=O`: the growth was 38.2% (inactive).

Take `Nn1c(SCC(=O)Nc2ccc(Cl)cc2)nnc1-c1cc(F)c(Cl)cc1Cl`: the growth is 83.1% (inactive).

As for `Cc1nc2sc(C(=O)Nc3ccccc3)c(N)c2cc1C(C)O` (centres undefined), the growth was 30.2% (inactive).

In the case of `CC1(C)[C@@H](O)CC[C@]2(C)[C@H]3CC[C@@H]4[C@H]5[C@H](c6cn(-c7ccccc7)nn6)CC[C@]5(CO)CC[C@@]4(C)[C@]3(C)CC[C@@H]12`, the growth was 94.4% (inactive).

With `Cc1ccccc1NC(=O)c1sc2nc(C)c(C(C)O)cc2c1N` (centres undefined), the growth is 22% (inactive).

On to `CCOCc1cc(C(C)(C)C)ccc1O`, for which the growth is 91.2% (inactive).

For `CN1C(=O)c2cc(Cl)nc3c(NC(=O)c4cccc(Cl)c4)c(Cl)c(NC(=O)c4cccc(Cl)c4)c1c23`, the growth was -56.2% (active).

For `COc1cccc(NC(=O)Nc2ccc(Oc3ncnc4[nH]c(C)c(C)c34)cc2)c1`, the growth was 81.6% (inactive).

As for `COc1ccc2nc(-c3ccc(Cl)cc3)cc(C(=O)N3N=C(c4ccc(N)cc4)CC3c3ccccc3)c2c1` (centres undefined), the growth was 34.8% (inactive).

In the case of `Cc1cc(C)c(NC(=O)c2sc3nc4c(cc3c2N)CCCCCC4)c(C)c1`, the growth is 57.3% (inactive).

`COCCOCCOCc1n(Cc2ccc3ccccc3c2)c2ccccc2[n+]1Cc1ccc2ccccc2c1`: the growth is 20.1% (inactive).

For the compound `Nc1ccc(C(=O)Nc2cccc(C(=O)Nc3ccc4c(O)c(N=Nc5ccc(N=Nc6ccc(S(=O)(=O)O)cc6)cc5)c(S(=O)(=O)O)cc4c3)c2)cc1`, the growth is 91.8% (inactive).

`COC(=O)c1oc2c(C(=O)/C=C/c3ccc(OC)cc3)c(OCCCN3CCCCC3)ccc2c1C`: the growth is 1.36% (active).

On to `Nc1ccccc1NS(=O)(=O)c1ccc(Cl)cc1`, for which the growth was 97% (inactive).

Turning to `CCCCc1ccc(N=Nc2ccc(OCC[N+](C)(C)C)cc2)cc1`, the growth was 48.7% (inactive).

Turning to `COc1cc(NC(=O)Nc2cnc(Nc3ccc(N4CCOCC4)cc3)nc2Oc2ccc(F)cc2)cc(OC)c1`, the growth was 6.9% (active).

As to `CCSc1nc(Cl)c(C#N)c(-c2ccc(F)cc2)n1`, the growth was 91.8% (inactive).

Consider `O=c1c2ccccc2n(CC(O)CN2CCCC2)c2c(Br)cccc12` (centres undefined), for which the growth was 90.4% (inactive).

With `C#CCN(CCCOc1ccc(Cl)cc1Cl)CCCSC(=O)CCCCCN1/C(=C\C=C2/CCCC(/C=C/C3=[N+](CCCCCC(=O)[O-])c4ccccc4C3(C)C)=C2Cl)C(C)(C)c2ccccc21`, the growth was 9.39% (active).

Take `COc1ccc(C(=S)c2cc(OC)c(OC)c(OC)c2)cc1OC(=O)CCl`: the growth is 9.73% (active).

On to `CN(CCC#N)C(=O)Nc1ccccc1`, for which the growth is 109% (inactive).

Turning to `CCn1cc(C(=O)O)c(=O)c2cc(F)c(N3CCN(CC(=O)Nc4ccc(/C(C)=N/OC)cc4)CC3)cc21`, the growth was 104% (inactive).

With `COc1ccc2c(c1)C1(C(=O)N2)C(C#N)=C(c2ccccc2)Nc2c1c(-c1ccccc1)nn2-c1ccccc1` (centres undefined), the growth is 4.04% (active).

For the compound `Nc1c(C(=O)Nc2cccc3ccccc23)sc2nc3c(cc12)CCCCC3`, the growth was 8.52% (active).

Take `C[C@]12CC[C@@H]3c4ccc(O)cc4CC[C@H]3[C@@H]1C[C@H](O)C2`: the growth was 49.1% (inactive).

For `C(=C\c1cn(-c2ccccc2)nc1-c1ccccc1)/c1nnc(-c2c[nH]c3ccccc23)o1`, the growth is 24.7% (inactive).

Turning to `COc1ccc(-c2nnc(N3CCN(C(=O)CN4CCN(c5ccccc5)CC4)CC3)nc2-c2ccc(OC)cc2)cc1`, the growth was 8.34% (active).

As for `O=C(/C(=C/c1ccc([N+](=O)[O-])cc1)SCc1ccc(Cl)cc1)c1ccc(F)cc1`, the growth is -54.9% (active).

In the case of `CCOCCc1c(O)nc(SC)[nH]c1=O`, the growth was 100% (inactive).
